This is part of a sample that, as a whole, favours compounds with a hit. Of some 83,000 tested, about 20% had one in any assay.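 Method: cells in 96-well plates; compound added at one concentration; 48 h incubation; percent growth measured; values under 10 scored active.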 Unmarked numbers belong to inactive results. Activity calls are given as the source filed them.

This experiment has as its system PC-3 prostate. Description: NCI-60 one-dose screen, 48 h (100 = growth as untreated, 0 = no growth, -100 = all killed). The settings on record: 10 µM unless noted.
For `C=C(C)[C@@H]1CC[C@]2(C(=O)OC)CC[C@]3(C)[C@H](CC[C@@H]4[C@@]5(C)C/C(=C/c6cccc(I)c6)C(=O)C(C)(C)[C@@H]5CC[C@]43C)[C@@H]12`, the growth was 96%. Take `N#Cc1c(-c2ccc(Cl)cc2)nc(NN=Cc2ccco2)nc1N1CCOCC1`: the growth is 68.3%. In the case of `C=CC(=O)Nc1cccc(Nc2nc(SC)nc(-c3cccc([N+](=O)[O-])c3)c2C#N)c1`, the growth was 37.5%.

In the case of `COc1ccc(/C=C/C(=O)c2ccc(O)c(CN3CCN(c4cc5c(cc4F)c(=O)c(C(=O)O)cn5C4CC4)CC3)c2)cc1`, the growth is 18.1%.

Take `COc1cc2nc(N3CCCC3)nc(Nc3ccccc3)c2cc1OC`: the growth is 29.4%. For the molecule `COc1cccc(-c2nc3sccn3c2-c2ccnc(NCCNS(=O)(=O)c3ccccc3)c2)c1`, the growth is 11.3%. Regarding `COc1cc(/C=C/C(=O)c2c(C)oc3nc[nH]c(=O)c23)cc(OC)c1OC`, the growth was 83.4%.

Turning to `C=C(C)[C@@H]1CC[C@]2(C(=O)OC)CC[C@]3(C)[C@H](CC[C@@H]4[C@@]5(C)C/C(=C/c6ccc(OC)cc6)C(=O)C(C)(C)[C@@H]5CC[C@]43C)[C@@H]12`, the growth was 84.9%. Consider `O=S(=O)(Nc1ccc(I)cc1F)c1ccc(-c2cnc(C3CC3)o2)cc1`, for which the growth is 68%. As for `COc1cc2nc(N3CCCC3)nc(NCCc3ccccc3)c2cc1OC`, the growth was 67%. `COc1ccc(Nc2nc(SC)nc(-c3cccc([N+](=O)[O-])c3)c2C#N)cc1`: the growth was 75.8%.

With `COc1cc(CNc2oc(-c3ccccc3)c(-c3ccccc3)c2C#N)cc(CN2CCN(C)CC2)c1O`, the growth was 57.6%. `COc1ccc(-c2nc3ccc(-c4nc5ccc(N6CCN(c7ccncc7)CC6)cc5[nH]4)cc3[nH]2)cc1OC`: the growth was 54.8%. Turning to `O=C1/C(=C/c2cn(-c3ccccc3)nc2-c2ccccc2)SC(=S)N1CCc1ccccc1`, the growth is 100%. Turning to `CCCN1CCN(c2ccc3nc(-c4ccc5nc(-c6ccc(OCC)cc6)[nH]c5c4)[nH]c3c2)CC1`, the growth is -69.5% (active).

`COc1cccc(-c2nc3sccn3c2-c2ccnc(NCCCNS(=O)(=O)c3cccc(F)c3)c2)c1`: the growth is 13.6%. With `Cn1c(=O)c2c(nc3n(-c4ccc(Cl)cc4Cl)c(Sc4nc(-c5ccccc5)c(C#N)c(=O)[nH]4)cn23)n(C)c1=O`, the growth is 75.7%.

As to `O=C(/C=C/c1ccccc1)c1ccc(O)c(CN2CCN(c3cc4c(cc3F)c(=O)c(C(=O)O)cn4C3CC3)CC2)c1`, the growth was 18.3%.

For the molecule `C=CC(=O)Nc1cccc(-c2nc(SC)nc(Nc3ccccc3OC)c2C#N)c1`, the growth was 31.9%. For the molecule `COc1cccc(-c2nc3sccn3c2-c2ccnc(NCCNS(=O)(=O)c3ccc(F)cc3)c2)c1`, the growth is 16.3%. With `COc1cc2nc(N3CCCC3)nc(NCc3ccccc3)c2cc1OC`, the growth was 67.2%.

Take `N#Cc1c(-c2ccc(Cl)cc2)nc(N/N=C/c2cccc(Br)c2)nc1N1CCOCC1`: the growth was 61.2%. Turning to `CSc1nc(-c2cccc(NC(=O)CCl)c2)c(C#N)c(=O)n1C`, the growth is 77.5%.

Consider `C=CC(=O)Nc1cccc(-c2nc(SC)nc(NCCc3ccc(OC)c(OC)c3)c2C#N)c1`, for which the growth was 53.2%. Under `O=C(/C=C/c1cccc([N+](=O)[O-])c1)c1ccc(O)c(CN2CCN(c3cc4c(cc3F)c(=O)c(C(=O)O)cn4C3CC3)CC2)c1` stands 18.4%; under `COc1cc(/C=C/C(=O)c2ccc(O)c(CN3CCN(c4cc5c(cc4F)c(=O)c(C(=O)O)cn5C4CC4)CC3)c2)cc(OC)c1OC`, 47.1%. Take `CC(C)(O)c1cn(CCCCN2C(=O)C(=O)c3ccccc32)nn1`: the growth was 96.3%.

Turning to `COC(=O)[C@]12CCC(C)(C)C[C@H]1[C@H]1C(=O)C[C@@H]3[C@@]4(C)c5c([nH]c6ccccc6c5=O)C(C)(C)[C@@H]4CC[C@@]3(C)[C@]1(C)CC2`, the growth was 36.6%.

In the case of `N=C(N)c1ccc(-c2ccc(-c3ccc4ccccc4c3)s2)s1`, the growth was 71.9%.

As for `C=CC(=O)Nc1cccc(-c2nc(SC)nc(NCCN3CCOCC3)c2C#N)c1`, the growth is 92.7%.

With `COc1cc(C=Nc2oc(-c3ccccc3)c(-c3ccccc3)c2C#N)cc(CN2CCCCC2)c1O`, the growth was 93.2%. Turning to `CC1=NN(c2nc(-c3ccc(Cl)cc3)c(C#N)c(N3CCOCC3)n2)C(=O)C1`, the growth is 98.5%. On to `COc1cccc(Nc2nc(SC)nc(-c3cccc([N+](=O)[O-])c3)c2C#N)c1`, for which the growth was 71.2%.

Regarding `CSc1nc(NCCO)c(C#N)c(-c2cccc([N+](=O)[O-])c2)n1`, the growth was 94.7%. As for `Cn1c(O)c(N=NC(=O)c2cc(-c3ccccc3)on2)c2ccccc21`, the growth was 103%. Under `CSc1nc(Nc2cccc(NC(=O)/C(C#N)=C/c3c(Cl)cccc3Cl)c2)c(C#N)c(-c2cccc([N+](=O)[O-])c2)n1` stands 45.1%; under `COc1ccc(-c2nc3ccc(-c4nc5ccc(N6CCN(c7ccccc7)CC6)cc5[nH]4)cc3[nH]2)cc1OC`, -31.5% (active); under `O=C(N=Nc1c(O)[nH]c2ccccc12)c1cc(-c2ccccc2)on1`, 101%. For `O=C1CC(=NCC(=O)n2c(-c3ccccc3)nc3ccccc32)NN1`, the growth is 99.2%.
